RGS8-Gao – modulates binding of RGS8 to human Galphao; P09471; multiplexed bead flow cytometry; actives lie on both sides; response (percent of control binding), % at 10 µM; 220,000 compounds, 0.34% hits; AID 1423; in the data active = response below about 60% or above about 140%; inactive = in between;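 note: Galphao activated as the GDP aluminium fluoride complex binding bead-coupled RGS8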
Target sequence (P09471 whole entry, looked up): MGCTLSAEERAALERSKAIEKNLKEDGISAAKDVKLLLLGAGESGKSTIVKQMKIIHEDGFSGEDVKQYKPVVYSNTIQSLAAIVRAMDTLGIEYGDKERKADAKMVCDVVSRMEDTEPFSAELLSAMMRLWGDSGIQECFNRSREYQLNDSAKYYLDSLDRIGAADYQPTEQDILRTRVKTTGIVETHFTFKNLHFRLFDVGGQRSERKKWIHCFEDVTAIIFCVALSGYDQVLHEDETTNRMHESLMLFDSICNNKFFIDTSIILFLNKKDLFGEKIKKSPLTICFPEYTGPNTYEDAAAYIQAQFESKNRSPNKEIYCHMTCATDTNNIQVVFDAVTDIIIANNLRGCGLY
RGS16-Gao – modulates binding between human RGS16 and Galphao; bead-based flow cytometry RGS16-Galphao binding, fluorescence; actives lie on both sides; binding response (% of control), % at 10 µM; 220,000 compounds, 0.38% hits;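 note: Galphao activated by GDP with aluminum fluoride before binding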
Target sequence (O15492 whole entry, looked up): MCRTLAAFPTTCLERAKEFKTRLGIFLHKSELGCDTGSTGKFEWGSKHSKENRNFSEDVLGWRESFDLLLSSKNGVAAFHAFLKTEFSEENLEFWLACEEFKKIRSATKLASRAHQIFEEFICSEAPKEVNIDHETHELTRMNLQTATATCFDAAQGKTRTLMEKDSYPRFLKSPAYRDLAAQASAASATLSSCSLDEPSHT
Target sequence (P09471 whole entry, looked up): as the sequence (P09471 whole entry, looked up) above
RGS7-Gao reg – human RGS7-Galphao interaction regulation; P09471; Multiplexed bead flow cytometry, RGS7-Galphao binding; actives lie on both sides; binding response (% of control), % at 10 µM; 220,000 compounds, 0.35% hits; AID 1439; in the data active = binding response below about 49% or above about 150%; inconclusive = no clear call, values can overlap the other calls; inactive = in between;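 note: fluorescent Galphao held in activated GDP-AlF4 state binding bead-coupled RGS7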
RGS4-Gao reg – human RGS4-Galphao interaction regulation | P09471 | Multiplexed bead flow cytometry, RGS4-Galphao binding; actives lie on both sides | binding response (% of control), % at 10 µM | 220,000 compounds, 0.33% hits; in the data active = binding response below about 49% or above about 150%; inactive = in between;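 note: fluorescent Galphao activated with aluminum fluoride binding bead-coupled RGS4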
RGS4-Gao HTS – modulates binding between human RGS4 and Galphao | multiplexed bead flow cytometry, RGS–Galpha-o binding | 1,600 compounds, 99% hits | RGS4–Galpha-o binding response, % at 10 µM | shares compounds with RGS16-Gao;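 note: fluorescently labeled Galpha-o bound to GDP with aluminium fluoride binding biotinylated RGS beads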
Biotin-avidin – counter-screen: compounds disrupting biotin binding to avidin beads | shares compounds with RGS16-Gao | streptavidin beads, fluorescein-biotin binding, flow cytometry | inhibition, % at 10 µM | 1,700 tested, under 10 active | AID 1783;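 active = inhibition above 50%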;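 note: median green fluorescence of gated singlet beads compared with DMSO control wells; 0% = DMSO wells and 100% = complete loss of bead fluorescence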
RGS8-Gao confirm – confirmation of regulators of human RGS8-Galphao interaction; shares compounds with RGS16-Gao; 1,700 compounds, 3% hits; binding response (% of control), % at 10 µM; bead-based flow cytometry RGS8-Galphao binding, fluorescence; actives lie on both sides; in the data active = binding response below about 72% or above about 130%; inactive = in between;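 note: Galphao activated as GDP AlF4 complex before binding bead RGS8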
RGS7-Gao single – RGS7-Galphao interaction regulation, single point confirmation; shares compounds with RGS16-Gao; bead-based flow cytometry RGS7-Galphao binding; actives lie on both sides; response (percent of control binding), % at 10 µM; 1,700 compounds, 7.8% hits; AID 1837; in the data active = response below about 75% or above about 130%; inactive = in between;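 note: fluorescent Galphao activated with GDP and aluminum fluoride binding bead-coupled RGS7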
RGS16-Gao conf – confirmation of regulators of human RGS16-Galphao interaction; shares compounds with RGS16-Gao; bead-based flow cytometry, RGS16-Galphao binding; actives lie on both sides; response (% of control binding), % at 10 µM; 1,700 compounds, 4% hits; AID 1838; in the data active = response below about 74% or above about 130%; inactive = in between;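 note: Galphao activated as the GDP aluminium fluoride complex binding bead-coupled RGS16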
RGS4-Gao single – RGS4-Galphao interaction regulation, single point confirmation; 1,700 compounds, 4% hits; AID 1840; RGS4-Galphao binding, multiplexed bead flow cytometry; actives lie on both sides; binding response (% of control), % at 10 µM; shares compounds with RGS16-Gao; in the data active = binding response below about 74% or above about 130%; inactive = in between
RGS19-Gao conf – confirmation of regulators of human RGS19-Galphao interaction; response (percent of control binding), % at 10 µM; shares compounds with RGS16-Gao; AID 1841; 1,700 compounds, 5% hits; bead-based flow cytometry RGS19-Galphao binding; actives lie on both sides; in the data active = response below about 50% or above about 160%; inactive = in between;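 note: 100% = no compound control and 0% = blank background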
An asterisk follows results filed as active; ? = inconclusive; nt = no result given; ! = not confirmed by another sample; [ ] = remark or other dose. Rows were chosen to be rich in hits. Some 0.78% of all compounds tested hit in one or more screens of this group. Unless noted, the rule behind the calls is not given here.

SMILES	RGS8-Gao	RGS16-Gao	RGS7-Gao reg	RGS4-Gao reg	Biotin-avidin	RGS8-Gao confirm	RGS7-Gao single	RGS16-Gao conf	RGS4-Gao single	RGS19-Gao conf	others
CCC(=O)N1CC(=O)Nc2ccc(Cl)cc2C1c1ccc(F)cc1 (stereo unspecified)	101	105	101	105	nt	nt	nt	nt	nt	nt
CCN(CC)c1ccc(/C=C2/C(=O)NC(=O)N(CC3CCCO3)C2=O)cc1 (stereo unspecified)	103	101	100	99	nt	nt	nt	nt	nt	nt
CC(C)N1CC=C(c2c[nH]c3ccccc23)CC1	96	97	98	95	nt	nt	nt	nt	nt	nt
CN(C)C(=O)Nc1cccc(OC(=O)N(C)C)c1	99	108	281*[activator]	126	0	98	99	101	101	101	RGS4-Gao HTS=126*
Cc1cc(Cl)nc(N)n1	146*[activator]	311	112	114	-2	96	93	96	96	100	RGS4-Gao HTS=114*
BrCC1C[n+]2c(SCc3ccccc3)nc3sc4c(c3c2O1)CCCC4 (stereo unspecified)	119	221*[activator]	?	249*[activator]	0	93	89	91	93	85
Cc1ccc(-c2nn(Cc3ccccc3)cc2C=O)cc1C	105	107	104	99	nt	nt	nt	nt	nt	nt
Nc1c2c(nc3sc4c(c13)CCCCC4)CCCC2	97	89	104	102	nt	nt	nt	nt	nt	nt
c1ccc(CCN2CCC(N3CCN(c4ccccc4)CC3)CC2)cc1	102	103	101	100	nt	nt	nt	nt	nt	nt
C=CCn1c(O)c(C(C)=Nc2cccc(C(=O)O)c2)c(=O)[nH]c1=O	102	102	?	102	nt	nt	nt	nt	nt	nt
CN1CCC(O)(c2ccc(Cl)cc2)C(C(=O)c2ccc(Cl)cc2)C1 (stereo unspecified)	101	101	98	101	nt	nt	nt	nt	nt	nt
COc1ccc(-c2[nH]ncc2CNC(C)Cc2ccsc2)c(F)c1 (stereo unspecified)	100	102	103	102	nt	nt	nt	nt	nt	nt
Cc1ccccc1-n1c(O)c(/C=N/N2CCOCC2)c(=O)[nH]c1=S	84	46	138	150*[activator]	-1	101	101	104	101	115
O=P(Oc1ccccc1)(Oc1ccccc1)C(Nc1ccccc1)c1ccccc1 (stereo unspecified)	53*	12	68	68	0	100	99	103	100	98	RGS4-Gao HTS=68*
O=c1[nH]c(O)c(N=Nc2ccc(S(=O)(=O)N3CCOCC3)cc2)c(=O)[nH]1	97	97	97	98	nt	nt	nt	nt	nt	nt
Oc1ccc(Cl)cc1CN1CCN(Cc2ccccc2)CC1	95	70	97	94	nt	nt	nt	nt	nt	nt
COC(=O)c1ccc(CN2CCN(Cc3ccccc3)CC2)cc1	99	101	101	104	nt	nt	nt	nt	nt	nt
O=C1NC(=O)N(CC2CCCO2)C(=O)/C1=C/c1cccs1 (stereo unspecified)	108	160	?	185*[activator]	2	88	93	93	99	87
O=c1[nH]c(=O)n(Cc2ccc(F)cc2)c(O)c1C=NCCCO	97	107	156*[activator]	110	-1	98	95	96	97	99	RGS4-Gao HTS=110*
CC(=NCCN1CCOCC1)c1c(O)n(-c2ccccc2C)c(=O)[nH]c1=O	28*	3.0*	9.2*	-2.9*	nt	nt	nt	nt	nt	nt
O=c1[nH]c(=S)[nH]c(O)c1N=Nc1ccc(S(=O)(=O)N2CCOCC2)cc1	0.7*	-19*	?	-36*	-1	99	98	99	99	89
N#CC(C#N)=Cc1ccc(N2CCCC2)cc1	71	150	668*[activator]	184*[activator]	1	102	103	103	104	86
COc1ccc(CCNC(=O)c2c(N)n(CCN3CCOCC3)c3nc4ccccc4nc23)cc1	104	110	104	105	nt	nt	nt	nt	nt	nt
CC(=O)N1CC(=O)Nc2ccc(Cl)cc2C1c1ccc(F)cc1 (stereo unspecified)	15*	11*	19*	25*	0	101	100	100	101	99
CCOP(=S)(OCC)c1ccc(N(C)C)cc1	149*[activator]	329	116	123	0	100	100	99	100	89	RGS4-Gao HTS=123*
SMILES	RGS8-Gao	RGS16-Gao	RGS7-Gao reg	RGS4-Gao reg	Biotin-avidin	RGS8-Gao confirm	RGS7-Gao single	RGS16-Gao conf	RGS4-Gao single	RGS19-Gao conf	others
Cc1c(N=Nc2c(O)n(C)c(=O)n(C)c2=O)c(=O)n(-c2ccccc2)n1C	58*	1	66	65	1	100	99	98	102	92	RGS4-Gao HTS=65*
CC(=NCCCN1CCOCC1)c1c(O)n(Cc2ccccc2)c(=O)[nH]c1=O	96	96	94	95	nt	nt	nt	nt	nt	nt
Cn1nc(-c2ccc(OCC(=O)N3CCN(Cc4ccccc4)CC3)cc2)c2ccccc2c1=O	66	38	42*!	35*!	0	101	104	100	101	87
CN1C(=O)NC(=O)/C(=C/c2ccc([N+](=O)[O-])o2)C1=O	58*	41	?	88	nt	nt	nt	nt	nt	nt	RGS4-Gao HTS=88*
c1ccc2c(c1)[nH]c1cnccc12	105	109	105	101	nt	nt	nt	nt	nt	nt
CC(=NCC1CCCO1)c1c(O)n(C)c(=O)n(C)c1=O (stereo unspecified)	54*	-18*	31*	-9.3*	-1	101	92	99	98	96
CCSC1=NN1c1cc(C)nc(N)n1	102	97	?	102	nt	nt	nt	nt	nt	nt
CCN1CCC2(CCNC2)C1 (stereo unspecified)	104	108	100	103	nt	nt	nt	nt	nt	nt
CC(=O)Nc1ccccc1C(=O)OCc1ccc(F)cc1	101	101	?	100	nt	nt	nt	nt	nt	nt
C1=C(c2c[nH]c3ccccc23)CCNC1	107	133	151*[activator]	167*[activator]	2	99	135*[activator]	103	110	117
CCN1CCN(c2cc(N3CCCC3)c(F)cc2[N+](=O)[O-])CC1	122	184*[activator]	112	108	-2	98	62*	78	79	64	RGS4-Gao HTS=108*
Cn1cccc1CN1CCN(C(=O)COc2ccccc2)CC1	96	88	95	92	nt	nt	nt	nt	nt	nt
C=CCn1c(O)c(C(C)=Nc2ccc3c(c2)CCC3)c(=O)[nH]c1=O	98	99	?	94	nt	nt	nt	nt	nt	nt
